Assay results published in PubChem BioAssay (NCI).
This is part of a sample that, as a whole, favours compounds with a hit. Of some 83,000 tested, about 20% had one in any assay.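 Cell lines were cultured in 96-well plates, exposed to a single compound concentration, and assessed for percent growth 48 hours later.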 Values without a mark were called inactive. Activity calls are given as the source filed them. How the source made its calls: active means growth percent below 10; inactive means the rest.

Key:
Experiment in all cases: NCI-60 one-dose screen, 48 h (100 = growth as untreated, 0 = no growth, -100 = all killed)
DU-145 prostate = conditions: 10 µM
K-562 leukemia = conditions: 10 µM
MALME-3M melanoma = conditions: 10 µM
MDA-MB-231 breast = conditions: 10 µM
RXF 393 renal = conditions: 10 µM
SF-268 CNS = conditions: 10 µM
SF-295 CNS = conditions: 10 µM
SF-539 CNS = conditions: 10 µM
UACC-257 melanoma = conditions: 10 µM
M14 melanoma = conditions: 10 µM
HCT-15 colon = conditions: 10 µM
HT29 colon = conditions: 10 µM
SNB-75 CNS = conditions: 10 µM
SNB-19 CNS = conditions: 10 µM
U251 CNS = conditions: 10 µM
UACC-62 melanoma = conditions: 10 µM unless noted
LOX IMVI melanoma = conditions: 10 µM
SK-MEL-28 melanoma = conditions: 10 µM
PC-3 prostate = conditions: 10 µM
SK-MEL-5 melanoma = conditions: 10 µM

| SMILES | growth (DU-145 prostate) | growth (K-562 leukemia) | growth (MALME-3M melanoma) | growth (MDA-MB-231 breast) | growth (RXF 393 renal) | growth (SF-268 CNS) | growth (SF-295 CNS) | growth (SF-539 CNS) | growth (UACC-257 melanoma) | growth (M14 melanoma) | growth (HCT-15 colon) | growth (HT29 colon) | growth (SNB-75 CNS) | growth (SNB-19 CNS) | growth (U251 CNS) | growth (UACC-62 melanoma) | growth (LOX IMVI melanoma) | growth (SK-MEL-28 melanoma) | growth (PC-3 prostate) | growth (SK-MEL-5 melanoma) |
| --- | --- | --- | --- | --- | --- | --- | --- | --- | --- | --- | --- | --- | --- | --- | --- | --- | --- | --- | --- | --- |
| OCc1cccc2ccccc12 | 108% | 99.3% | 132% | 112% | 146% | 107% | 117% | 95.7% | 109% | 110% | 101% | 114% | 86.3% | 113% | 108% | 112% | 102% | 111% |  |  |
| O=C(/C(=N/O)c1ccccc1)c1ccccc1 | 111% | 120% | 82% | 98.5% | 102% | 100% | 94.4% | 104% | 97% | 108% | 96.8% | 117% | 85.4% | 100% | 94.6% | 88.3% | 105% | 105% | 94.9% |  |
| CCCCC(O)c1ccccc1 (stereo not drawn) | 108% | 94% | 102% | 116% | 107% | 98.6% | 104% | 106% | 101% | 109% | 102% | -11.4% (active) | 92.2% | 110% | 98.4% | 108% | 96.4% | 119% | 97.9% |  |
| CC(C)=NNC(N)=S | 88.3% | 48.2% | 78.4% | 83.8% | 93.1% | 90.7% | 85.4% | 108% | 77.9% | 65.2% | 73.5% | 40.5% | 93.5% | 94.4% | 88.2% | 91% | 69.7% | 94.1% | 77.9% |  |
| O=C1Cc2cc(O)ccc2O1 | 118% | 96.6% | 92.5% | 106% | 114% | 106% | 160% | 101% | 103% | 98.9% | 117% | 104% | 86% | 107% | 103% | 101% |  | 108% |  | 101% |
